# Source: PubChem
# Rows were chosen to be rich in hits. Some 6.1% of all compounds tested hit in one or more screens of this group.
# D1 agonist: agonists of human D1 dopamine receptor; AID 504660; 360,000 tested, 1% active; HEK293 T-REx D1 cells, calcium flux, agonist mode; activation, % at 2 µM; in the data active = activation above about 30%; note: 0% is about no effect
#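 Agonism was scored from calcium flux recorded over 180 s (1 read/s) after pintool compound addition, following a 10-cycle baseline. Cells were inducible force-coupled HEK293 TREx D1, plated overnight at 30 C and loaded with no-wash calcium dye.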
# DRD3 antagonist: antagonists of human D3 dopamine receptor. 360,000 tested, 2.5% active. AID 652054. D3R cells, DiscoveRx beta-arrestin luminescence, antagonist mode; stronger effect = lower value. P35462. max response, negative = inhibition, %; in the data active = max response below about -50%; inconclusive = no clear call, values can overlap the other calls; note: % is set by controls: 0 for no effect and ±100 for the full control effect
# Target sequence (P35462 whole entry, looked up): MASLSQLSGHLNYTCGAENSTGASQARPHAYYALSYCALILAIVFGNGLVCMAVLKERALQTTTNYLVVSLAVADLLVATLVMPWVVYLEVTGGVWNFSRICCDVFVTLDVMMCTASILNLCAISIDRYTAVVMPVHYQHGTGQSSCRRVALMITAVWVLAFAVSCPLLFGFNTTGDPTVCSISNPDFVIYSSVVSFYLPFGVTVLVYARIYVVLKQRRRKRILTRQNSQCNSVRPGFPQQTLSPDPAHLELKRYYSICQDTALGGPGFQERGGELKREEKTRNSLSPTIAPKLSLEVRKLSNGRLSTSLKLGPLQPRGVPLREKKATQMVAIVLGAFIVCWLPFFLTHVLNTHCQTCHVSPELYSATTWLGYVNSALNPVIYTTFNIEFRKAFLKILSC
#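 Cells plated overnight at 1500 cells/well, then exposed to library compounds with dopamine controls for 90 minutes at 37 degrees C. DiscoveRx reagent added for 30–60 minutes at room temperature; luminescence read, quantitative HTS format.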
# D1 antag: blocks dopamine activation of the human D1 receptor; 360,000 tested, 3.2% active; HEK293 TREx D1 cells, calcium flux, dopamine EC80; stronger effect = lower value; P21728; activity change, negative = inhibition, % at 10 µM; AID 504652; in the data active = activity change below about -30%; note: % is set by controls: 0 for no effect and ±100 for the full control effect
#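 Compound effects on dopamine-evoked calcium signalling were measured in tetracycline-induced HEK293 Trex D1 cells. Dopamine at EC80 followed a 180 s compound pre-read, and fluorescence was tracked kinetically for 180 s more.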
# D3 ag: agonists of human D3 dopamine receptor; P35462; D3R DiscoveRx beta-arrestin cells, luminescence, 90 min; max activation, %; 410,000 tested, 0.58% active; AID 652048; in the data active = max activation above about 30%; note: 0% is about no effect
#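 Agonist-mode cell screen: cells plated at 1500/well and incubated overnight at 37 °C, then exposed to library compounds for 90 min at 37 °C. Detection reagent was added for 30–60 min at room temperature, and luminescence was read.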
# ERG Ets-DNA blk: inhibitors of human ERG Ets domain-DNA interaction; 370,000 tested, 0.028% active; fluorescence polarization, His-ERG Ets domain / labelled DNA; Potency, µM (top dose mostly 76.9 µM), inactives show at the highest dose FP activity, negative = inhibition, hits mostly inhibitors; P11308; active = well fitted inhibition curve with a large enough effect in the polarisation, with a control signal flat; inconclusive = small, poorly fitted or top-dose-only effect, or effect the other way, or a change in a side signal; inactive = no such curve, though single readings can be large or run the other way; the % refers to the polarisation;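 note: polarization taken with two DNA probes labelled with fluorescein and Texas red; potency is the fitted concentration of half-maximal effect; % of control where 0% means no effect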
#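 His-tagged ERG Ets domain (1 uM in the protein solution; 300mM KCl, 50mM Tris-HCl, 1mM EDTA, 1mM DTT, pH 7.5) received compound, then a probe mix of 5 nM fluorescein-DNA and 100nM Texas-615-DNA. Fluorescence polarization was read for both dyes.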
# D1 potentiator: human D1 dopamine receptor positive modulation; P21728; HEK293 TREx D1 cells, calcium flux, dopamine EC20 potentiation; potentiation, % at 10 µM; 360,000 tested, 0.036% active; in the data active = potentiation above about 30%; note: 0% is about no effect
# * marks the source's active call; other numbers are inactive results; ? = inconclusive; · = not tested or not shown; ! = not confirmed by another sample.
SMILES,D1 agonist,DRD3 antagonist,D1 antag,D3 ag,ERG Ets-DNA blk,D1 potentiator
O=C(NCC1CCCO1)c1ccc(CS(=O)(=O)c2c(Cl)cccc2Cl)o1 (stereo unspecified),7,0,30,4,-3%,·
CN(c1ccccc1)S(=O)(=O)c1ccc(C(=O)N2CCCC2)cc1,1,9,-16,3,13%,-8
O=C(CCN1CCCCC1)c1ccc2c(c1)OCO2,3,-65*,-6,-12,-6%,-3
Cc1ccc(-n2c(Cc3cccn3C)nnc2SCC(=O)Nc2ccc3c(c2)OCO3)cc1,1,50,2,79*,-5%,-2
Cc1ccc(C(=O)NCCN2CCC(n3c(=O)[nH]c4ccccc43)CC2)cc1F,·,-70*,·,-11,·,·
CS(=O)(=O)N1CCc2cc(S(=O)(=O)NCc3ccccc3Cl)ccc21,1,·,-101*,-9,2%,-6
CC1(C)CN=c2s/c(=C\c3ccc(Cl)cc3)c(=O)n2C1,33*,-10,8,-4,0%,-7
COc1cc(/C=C/c2ccc3c(Br)cc(Br)c(O)c3n2)ccc1O,14,-91*,-14,-27,4%,-4
COc1ccccc1C1CCN(Cc2ccc(Cl)c(Cl)c2)CC1,0,-79*,-3,-49,-2%,-5
O=C(c1ccccc1C(=O)N1CCN(c2ccc(F)cc2)CC1)N1CCN(c2ccc(F)cc2)CC1,-1,9,14,-7,0%,-1
CN(C)c1nc(NCc2ccccc2)nc(SCC(=O)Nc2ccc(Cl)c(Cl)c2)n1,6,41,8,46*,7%,2
NNC(=O)c1cc(O)c(O)c(O)c1,-1,-1,-36*,5,-2%,-11
Cc1ccc(CNC(=O)c2cnn(-c3ccc(F)cc3F)c2C2CCN(C(=O)OC(C)(C)C)CC2)cc1,3,·,7,-1,1%,-3
CCC(C)C(NC(=O)c1ccccc1NC(=O)c1ccccc1)C(=O)N1CCOCC1 (stereo unspecified),1,15,6,4,7%,6
Cc1cccc(-c2nc3ccccc3n2Cc2ccccc2)c1,53*,·,-49*,2,3%,0
COc1ccc(N(CC(=O)NCCOc2ccccc2)S(=O)(=O)c2ccc(C)cc2)cc1,2,-12,4,-13,7%,-7
O=C(c1ccccc1)N1CCN(Cc2ccccc2Br)CC1,1,-62*,-10,0,-4%,1
Cc1ccc(C2CC(=O)Nc3cc4c(cc32)OCCO4)cc1 (stereo unspecified),32*,·,2,-4,2%,2
COC(=O)c1sc(S(=O)(=O)N2CCN(c3ccccc3F)CC2)c(C(=O)OC)c1C,·,-5,·,-2,-13%,·
Cc1ccc(-c2cn(C[C@H]3CC[C@@H]([C@@H]4CC[C@H](Cn5cc(-c6ccc(C)cc6)nn5)O4)O3)nn2)cc1,1,-6,1,5,3%,-2
CCC(C)[C@H]1CNCCN1CC1(c2ccccc2)CC1 (stereo partly specified),5,-18,9,-10,6%,-4
O=C(NCn1ccc(=O)[nH]c1=S)c1ccccc1,0,11,-46*,10,3%,4
CN(C)C(/C=C/Nc1ccccc1F)=C(C#N)C#N,2,2,-34*,-6,·,-2
c1ccc(Cn2c(CNc3nc4ccccc4n3CCN3CCOCC3)nc3ccccc32)cc1,-2,-54*,0,-13,3%,-3
Nc1ncnc2c1ncn2[C@@H]1O[C@H](COP(=O)(O)O)[C@@H](O)[C@H]1O,4,-23,-2,-31,-15%,0
SMILES,D1 agonist,DRD3 antagonist,D1 antag,D3 ag,ERG Ets-DNA blk,D1 potentiator
CCOC(=O)C(=Cc1ccc(F)cc1)C(=O)OCC,0,·,1,·,·,6
Nc1cc[n+](CC(=O)Nc2ccccc2)cc1,1,-5,-6,-3,-13%,-3
CN(Cc1cccs1)CC(O)COCc1ccco1 (stereo unspecified),3,-20,10,-3,-3%,-10
CCOC(=O)C1(Cc2ccccc2Cl)CCN(Cc2csc(C(C)=O)c2)CC1,3,-3,2,-18,-3%,-2
COc1cccc(CN(C)CC(=O)NC(=O)NCc2ccco2)c1,-1,9,-4,-3,-1%,-4
CCc1nnc(NC(=O)CSc2nnc(CNc3cccc(C)c3)n2-c2ccccc2)s1,1,7,-31*,2,-9%,-3
COc1ccccc1CC(=O)N(CCC1=CCCCC1)c1c(N)n(Cc2ccccc2)c(=O)[nH]c1=O,24,-83*,-1,-15,-8%,-1
Fc1ccc(-n2nnnc2-c2ccccc2Cl)cc1,0,0,0,3,-16%,-3
Cc1[nH]c2ccc(-c3n[nH]c(=S)n3-c3ccccc3)cc2c1C,3,-18,-16,-2,0%,-2
c1ccc(COc2ccc(OCCCN3CCCC3)cc2)cc1,26,?,-25,0,10%,-4
CCCc1ccc(/C=C2\C(=O)c3ccccc3C(O)=C2C(=O)OCC)cc1,4,·,-15,·,·,-1
Cc1ccc2c(c1)N(S(=O)(=O)c1ccc(F)cc1)C(C(C)(C)C)CO2 (stereo unspecified),6,?,-40*,-8,2%,8
CC(C)(C)NC(=O)NC(=O)COC(=O)Cn1cnc2ccccc2c1=O,1,-4,-4,-2,4%,-2
COc1cccc(-c2ccc3c(N)c(C(=O)Nc4ccc(Cl)cc4F)sc3n2)c1,8,·,-31*,4,-2%,-2
CCn1c(C)nc2cc(C#N)ccc21,6,-17,-19,-1,-3%,-6
COc1ccc2c(c1)OC[C@H]1[C@H]2N2C(=O)c3cc(OC)ccc3NC(=O)[C@@]2(C)[C@H]1c1ccccc1,8,-52*,1,-3,-1%,7
CN1CCN(CCn2c(=S)[nH]c3ccccc3c2=O)CC1,2,14,30,-6,8%,-5
COc1cc(CNCc2ccccn2)ccc1OCc1ccc(Cl)cc1Cl,22,-67*,-11,-11,0%,-1
C=CCSc1nc2ccccc2n2cnnc12,0,7,-1,0,5%,2
COc1ccc(S(=O)(=O)NC(N)=NCCc2ccccc2OC)cc1,2,-2,-53*,6,-4%,-6
CC(/C=N/Nc1nc(N2CCCCC2)nc(N2CCCCC2)n1)=C\c1ccccc1,4,-18,-18,39*,·,-5
COc1ccc(CCN2C(=O)CN=C2Nc2ccc(F)cc2)cc1OC,0,-12,-39*,-4,-6%,2
